Screening data (PubChem)
CYP2C9 activ = CYP2C9 (human) activation. 96,000 compounds, 1.4% hits. recombinant CYP2C9, luciferin-H conversion, luminescence; stronger effect = higher value; factor 1 = untreated enzyme, 0 = blocked. P11712. activation factor at 5 µM;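 active = activation factor of 2 or more for CYP2C9 at a 5 µM dose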
CYP2C9 inh = blocks human cytochrome P450 2C9; P11712; CYP2C9 Supersomes, luciferin-H conversion, luminescence; inhibition, % at 5 µM; 96,000 compounds, 20% hits; AID 777;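 active = blocking of liver enzyme CYP2C9 beyond about 50% at 5 µM, limit read from the data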
PLK1 kinase inh = blocks human PLK1 kinase activity; 97,000 compounds, 0.53% hits; inhibition, % at 10 µM; recombinant PLK1 kinase, TR-FRET peptide phosphorylation; AID 619;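 active = inhibition of 50% or more in the single-concentration screen; inactive = inhibition below 50%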
Target sequence (P53350 whole entry, looked up): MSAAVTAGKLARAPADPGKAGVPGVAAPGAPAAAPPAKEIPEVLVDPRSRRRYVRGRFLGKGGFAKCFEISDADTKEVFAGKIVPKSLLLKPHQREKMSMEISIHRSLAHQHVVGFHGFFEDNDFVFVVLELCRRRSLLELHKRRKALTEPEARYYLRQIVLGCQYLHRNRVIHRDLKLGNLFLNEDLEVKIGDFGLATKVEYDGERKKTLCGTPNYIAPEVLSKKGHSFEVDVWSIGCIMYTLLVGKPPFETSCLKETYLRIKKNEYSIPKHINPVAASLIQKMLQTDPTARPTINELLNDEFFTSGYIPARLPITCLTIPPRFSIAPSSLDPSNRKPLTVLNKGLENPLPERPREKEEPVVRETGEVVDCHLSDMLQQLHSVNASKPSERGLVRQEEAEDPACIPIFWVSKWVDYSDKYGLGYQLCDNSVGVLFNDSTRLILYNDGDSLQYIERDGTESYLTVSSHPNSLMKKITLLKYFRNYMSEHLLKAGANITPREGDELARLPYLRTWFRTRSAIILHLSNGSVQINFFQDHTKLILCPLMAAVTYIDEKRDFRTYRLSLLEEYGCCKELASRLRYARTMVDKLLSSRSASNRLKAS
CYP2C19 inh = blocks human cytochrome P450 2C19. P33261. CYP2C19 Supersomes, luciferin-H EGE luminescence, 30 min. inhibition, % at 5 µM. 96,000 compounds, 21% hits. AID 778;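 active = CYP2C19 inhibition above a set limit at 5 µM in the primary screen, cut at about 50% in these data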
Plk1 PBD FP = Plk1 (human) PBD binding inhibition. P53350. Plk1 PBD phosphopeptide binding, fluorescence polarization. inhibition, %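 (tested at about 20 µM)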. 97,000 compounds, 0.13% hits. AID 693; in the data active = inhibition above about 34%, passing the limit was not always enough
CYP2C19 activ = cytochrome P450 2C19 (human) activation. P33261. recombinant CYP2C19, luciferin-H EGE luminescence; stronger effect = higher value; 0 = fully inhibited enzyme, 1 = untreated enzyme. activation factor at 5 µM. 96,000 tested, under 10 active;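 active = activation factor of at least 2 at 5 µM in the primary screen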
Hits are given with their value; – = inactive; · = not tested or not shown. In the library only some 28% were active in any assay of this set; here they are far more common.

SMILES	CYP2C9 activ	CYP2C9 inh	PLK1 kinase inh	CYP2C19 inh	Plk1 PBD FP	CYP2C19 activ
COc1cc(NC(=O)Cn2nnc(-c3ccccc3N)n2)cc(OC)c1	–	54	–	–	–	–
Cc1c(NC(=O)CSc2ccc(Cl)cc2)cccc1-c1nc2ncccc2o1	–	92	–	–	–	–
CC(Oc1ccc(-c2ccccc2)c(F)c1)c1ccn(S(=O)(=O)c2ccc(Br)cc2)n1 (stereo not given)	–	71	–	58	–	–
CC(C)CC(=O)NCCCN1CCN(CCCNC(=O)CC(C)C)CC1	·	·	–	·	–	·
CC(=O)c1ccc(N2CCC(c3cc(-c4ccc(Cl)cc4Cl)n[nH]3)CC2)c([N+](=O)[O-])c1	–	59	–	51	–	–
COc1cccc(-n2c(SCC(=O)Nc3nccs3)nnc2-c2ccoc2C)c1	·	·	–	·	–	·
CC(C)n1c(C(=O)OCC(=O)NCc2ccc3c(c2)OCO3)cc2occc21	–	59	·	–	·	–
C=CCSc1nnc2c(n1)OC(c1c(C)[nH]n(-c3ccccc3)c1=O)Nc1ccccc1-2 (stereo not given)	–	71.7	–	–	–	–
CCN(CC)c1ccc(/C=C(/C#N)c2nc3ccc(C)cc3[nH]2)c(OC(C)C)c1	–	72	–	60	–	–
CCOc1ccc(N2CC(=O)N/C2=N\c2nc(C)cc(C)n2)cc1	–	–	–	–	–	–
CCC(Sc1ncccc1C(=O)OC(C)C)C(=O)NCc1ccco1 (stereo not given)	–	–	–	55	–	–
CCOC(=O)c1ccccc1OCc1cc(/C=N/n2cnnc2)ccc1OC	–	71	–	61	–	–
CCCOC(=O)C1C2C=C[C@]3(CN(CCc4ccccc4)C(=O)[C@H]13)O2 (stereo not given in full)	–	–	–	–	–	–
O=C(CCc1ccccc1)NC(NC(=S)Nc1cccc(Cl)c1)C(Cl)(Cl)Cl (stereo not given)	·	·	–	·	–	·
COc1ccc(CCNC(=O)C2CCCN(S(C)(=O)=O)C2)cc1OC (stereo not given)	–	–	–	–	–	–
COc1cc(OC)cc(C(=O)NC(=S)Nc2ccc3c4c(cccc24)CC3)c1	–	–	–	–	–	–
COc1ccccc1S(=O)Cc1ccc(C(=O)NCc2ccccc2Cl)o1 (stereo not given)	–	–	–	–	–	–
COC(=O)c1cc(=O)n2c(-c3ccc(OC)cc3)csc2n1	–	–	–	–	–	–
COC(=O)C1=C(C)N=C2SCCC(=O)N2C1c1cccs1 (stereo not given)	–	–	–	–	–	–
CC1=C(C(=O)OC(C)C)C(c2ccncc2)n2ncnc2N1 (stereo not given)	–	–	–	–	–	–
Cc1cc(NC(=O)CN2CCN(c3ncccn3)CC2)no1	–	–	–	–	–	–
Cc1ccc(N(CC(O)COCc2ccco2)S(=O)(=O)c2ccc(C)cc2)cc1 (stereo not given)	–	88	–	94	–	–
O=C(NCc1ccco1)c1nc2ccccc2s1	–	–	–	–	–	–
CCCc1cc(-c2n[nH]c(=S)n2C(C)c2ccccc2)cs1 (stereo not given)	–	97	–	81	–	–
CCN(CCCNC(=O)CC(C(=O)N1CCc2ccccc21)n1ccnc1)c1cccc(C)c1 (stereo not given)	–	–	–	94	–	–
SMILES	CYP2C9 activ	CYP2C9 inh	PLK1 kinase inh	CYP2C19 inh	Plk1 PBD FP	CYP2C19 activ
COc1ccc(N2CCN(C(=O)CSc3ncnc4c3cnn4-c3ccccc3C)CC2)cc1	–	–	–	–	–	–
CC(C)N=C(NC#N)SCC(=O)NC(C)(C)C	–	–	–	–	–	–
O=C(CCCSc1nc2ccccc2[nH]1)NCc1ccco1	2	–	–	–	–	–
CCCC(C)NCC(=O)Nc1ccccc1-c1ccccc1 (stereo not given)	–	–	–	65	–	–
CCc1ccc(N2C(=O)c3sc4nnc(-c5ccccc5)c(=O)n4c3C2=O)cc1	–	64	–	–	–	–
O=C(CSc1nnc(Cn2c(=O)sc3ccccc32)n1-c1ccccc1)Nc1nccs1	–	68	·	–	·	–
Cc1ccc(C2=NC(C)(C)NC2=O)cc1	–	–	–	83.6	–	–
C=CCn1c(=O)/c(=C/c2ccc(O)cc2)s/c1=C(/C#N)c1nnc2n1CCCCC2	–	–	–	–	–	–
Cc1ccc(N=Nc2ccc(O)c(/C=N\NC(=O)c3ccc(N)cc3)c2)cc1C	–	–	–	–	–	–
Cc1cc(NCCCN2CCOCC2)n2ncc(-c3ccccc3)c2n1	–	87.7	–	–	–	–
COC(=O)c1ccc(CN(c2ccc(C)cc2)S(=O)(=O)c2ccc3c(c2)OCCO3)o1	–	74	–	59	–	–
CCOC(=O)C1=C(N)n2c(s/c(=C\c3cccnc3)c2=O)=C(C(=O)OCC)C1c1cccnc1 (stereo not given)	–	69.6	·	62.7	·	–
Cc1cc(=O)oc2cc(OCC(=O)N3CC(C)OC(C)C3)ccc12 (stereo not given)	–	–	–	73	–	–
CCN(CC)S(=O)(=O)c1ccc(-c2nnc(SC)o2)cc1	–	–	–	–	–	–
Cc1cccc2cc(COC(=O)c3ccccc3)c(=O)[nH]c12	–	–	–	–	–	–
CCOC(=O)COc1ccc(CCNC(C)=O)cc1	2.1	–	–	–	–	–
Cc1cc(C)n(-c2ncnc3sc4c(c23)CCCC4)n1	–	–	–	56.8	–	–
CCCn1c(SCC(N)=O)nnc1-c1ccco1	–	–	·	–	·	–
O=C(O)CN1C(=O)CSc2ccccc21	–	–	·	–	·	–
O=C(CSc1nnc(-c2ccccc2)o1)N1CCc2ccccc2C1	–	–	–	–	–	–
COc1cc(OC)cc(C(=O)N2CCCc3ccccc32)c1	–	–	–	76.3	–	–
CN(Cc1ccccc1)S(=O)(=O)c1ccc(NS(=O)(=O)Cc2ccccc2)cc1	–	94	–	94	–	–
COc1ccc2c(c1)Sc1ccccc1N2CCN(C)C	–	–	–	57	–	–
CC(C)CNC(=O)c1cc(-c2ccc(Cl)c(Cl)c2)on1	–	–	–	–	–	–
COC(=O)c1[nH]c2c(c1C)C(=O)CC(c1cc(OC)ccc1OC)C2 (stereo not given)	–	–	–	–	–	–
SMILES	CYP2C9 activ	CYP2C9 inh	PLK1 kinase inh	CYP2C19 inh	Plk1 PBD FP	CYP2C19 activ
O=C(c1ccccc1)c1cc2ccccc2o1	–	–	–	–	–	–
COc1ccc2c(c1)[nH]c1c(=O)n(Cc3ccccn3)cnc12	–	51	–	–	–	–
O=C(COC(=O)c1ccccn1)NCc1ccccc1	–	–	–	69	–	–
Cc1ccc(-n2c(Cc3cccn3C)nnc2SCC(=O)NCc2ccc3c(c2)OCO3)cc1	–	84	–	57	–	–
CC(C)C(O)(C#CCN1CCCCC1)c1ccccc1 (stereo not given)	–	–	–	72	–	–
NC(=O)NC(Cc1ccccc1)c1ccccc1 (stereo not given)	–	–	·	–	·	–
Cc1cc(Nc2ccccc2)n(CCOC(=O)COc2ccccc2)n1	–	–	–	–	–	–
Cc1cc(S(=O)(=O)N2CCN(c3c(C)cccc3C)CC2)ccc1F	–	98	–	97	–	–
CCCNC(=O)c1cc2c(C(F)(F)F)nn(C)c2s1	–	–	–	–	–	–
COc1ccccc1NC(=O)c1nn(C)cc1Br	2.2	–	–	–	–	–
